Source: PubChem BioAssay (several laboratories)
rCAG binder – r(CAG) repeat RNA binding. inhibition, % at 3 µM. hit rate 1.3% among 370,000. TO-PRO-1 dye displacement fluorescence. AID 651821;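 active = inhibition above the plate cutoff, the mean of all test compounds on that plate plus 3 SD, cut at about 35% in these data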;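 also: 0% = DMSO alone and 100% = 100 µM mitoxantrone as full dye displacement; higher means more dye released from RNA so lower well fluorescence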
NadD block – inhibitors of Staphylococcus aureus NadD; purified NadD enzyme, colorimetric absorbance read-out; inhibition, % at 20 µM; hit rate 0.78% among 360,000; AID 602399; in the data active = inhibition above about 26%
MsrA inhibitor – inhibitors of bovine MsrA. hit rate 0.75% among 360,000. purified bovine MsrA, absorbance read-out. inhibition, % at 15.5 µM; in the data active = inhibition above about 4.5%;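 also: 0% = vehicle wells with enzyme and 100% = reference inhibitor wells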
bovine MsrA act – activates bovine MsrA enzyme | activation, % at 10.6 µM | purified bovine MsrA, absorbance read-out | hit rate 0.3% among 360,000; in the data active = activation above about 7.5%;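 also: 0% = vehicle and 100% = reference activator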
rCAG binder conf – r(CAG) RNA repeat binding, confirmation; inhibition, % at 3 µM; shares compounds with rCAG binder; AID 652065; TO-PRO-1 dye displacement fluorescence; hit rate 70% among 4,300;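 active = inhibition above a per-plate cutoff, the mean inhibition of sample wells plus 3 SD, cut at about 35% in these data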;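 also: loss of TO-PRO-1 fluorescence as compound displaces dye from 1x1 AA loop RNA; 0% = DMSO only wells and 100% = 100 µM mitoxantrone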
dCAG dye counter – disrupts DNA CAG TO-PRO-1 complex, flagging rCAG hits; d(CAG) DNA oligo TO-PRO-1 dye displacement, fluorescence; AID 652068; shares compounds with rCAG binder; inhibition, % at 3 µM; hit rate 94% among 4,300;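 active = inhibition above its plate's cutoff, the mean test-well inhibition plus 3 SD, cut at about 4.8% in these data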;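 also: 0% = DNA dye mix with DMSO and 100% = 100 µM mitoxantrone; hits displace the dye from DNA and so lower well fluorescence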
DNA CAG DR – DNA CAG dye complex inhibition, dose response counter-screen; shares compounds with rCAG binder; IC50, µM; DNA CAG/GTC duplex TO-PRO-1 dye displacement fluorescence; hit rate 20% among 250; in the data active = IC50 below about 10 µM
Starred values were filed as active, the others as inactive; i = inactive; . = not tested or not shown. A selection: hits, their analogues and other compounds. The true share with any hit is near 2.7%.

SMILES	rCAG binder	NadD block	MsrA inhibitor	bovine MsrA act	rCAG binder conf	dCAG dye counter	others
Clc1ccc(-c2nc(C3CCCCC3)no2)cc1	5	-4	2	-1	.	.
CC1(C(=O)NS(=O)(=O)c2ccc(F)cc2F)CCN1C(=O)Cc1ccc(-c2ccccc2)cc1 (stereo unspecified)	58*	6	1	0	44*	11*
N/C(=N\c1nc2c(c(=O)[nH]1)CCCC2)Nc1ccccc1Sc1ccccc1	2	11	0	-2	.	.
COC(=O)c1cc(NS(=O)(=O)c2ccc(N3CCOCC3)c([N+](=O)[O-])c2)cc(C(=O)OC)c1	51*	-5	0	-4	40*	11*
Cn1c(=O)c2c(SCc3ccccn3)nc(CC(C)(C)C)nc2n(C)c1=O	0	2	0	-1	.	.
Cc1ccc(S(=O)(=O)NN=Cc2c(O)ccc3ccccc23)cc1	41*	-4	4	-3	46*	15*
N#Cc1c(Cl)c(Cl)c2nnc(-c3ccc(Br)cc3)n2c1Cl	44*	.	4	.	40*	11*
Nc1nnc(-c2ccco2)s1	-1	2	2	-3	.	.
CC(=O)NNC(=O)C(O)(c1ccccc1)c1ccccc1	-3	1	0	-3	.	.
O=C(O)c1cc(S(=O)(=O)N2CCN(S(=O)(=O)c3ccccc3)CC2)ccc1Cl	0	2	1	-3	.	.
C[C@@H]1CN([C@H](C)CO)C(=O)c2c(c3ccccc3n2C)-c2ccccc2CO[C@H]1CN(C)Cc1ccccc1	5	-2	0	0	.	.
O=C(O)c1cc(NC(=S)NC(=O)C(c2ccccc2)c2ccccc2)ccc1Cl	41*	4	1	4	29	6.9*
Cc1noc(NS(=O)(=O)c2ccc(N/C=C\C(=O)c3ccc4c(c3)OCO4)cc2)c1C	44*	4	3	-10	43*	14*
Cc1cc(C)cc(Cn2c3ccc(NC(=O)NCCc4cccs4)cc3c(=O)n2C)c1	3	-5	1	-1	.	.
CCCCCCN=C(C)c1ccccc1O	1	4	0	-3	.	.
CN=c1scc(-c2ccccc2F)n1/N=C/c1ccc(O)c(O)c1O	41*	23	1	-6	56*	25*
Oc1ccc(N=Nc2c(O)ccc3ccccc23)cc1	41*	-3	-1	-4	34	17*
CC(=O)Nc1ccc(C(=O)/C=C/c2ccco2)cc1	35*	7	1	-3	25	13*
O=C1c2ccccc2C(=O)N1c1ccccc1	-2	1	2	-3	.	.
O=C(O)/C(=C\c1ccc(Cl)c([N+](=O)[O-])c1)c1ccc(S(=O)(=O)N2CCCC2)s1	71*	6	2	-5	47*	15*
CCOC(=O)N1CCN(c2nc(C(F)(F)F)nc3c(C)cc(C)cc23)CC1	-3	-1	-1	-4	.	.
O=C(COc1ccccc1F)Nc1cc(S(=O)(=O)Nc2cccc(Cl)c2)ccc1O	64*	13	0	-5	56*	22*
O=C(NCc1ccccc1Cl)C1CCN(S(=O)(=O)c2ccc(N3CCCC3=O)cc2)CC1	1	2	0	-1	.	.
Cc1cc(NS(=O)(=O)c2ccc(NC(=O)C(C)Oc3ccc(C(C)C)cc3)cc2)no1 (stereo unspecified)	47*	6	0	-2	49*	16*
CCOC(=O)C1=C(C)N=c2s/c(=C3/C(=O)Nc4ccccc43)c(=O)n2C1c1ccc(C)cc1 (stereo unspecified)	43*	27	0	-3	53*	22*	DNA CAG DR=i
COc1ccc(-c2csc(/C(C#N)=C(\O)CSc3nccn3C)n2)cc1OC	38*	14	1	2	59*	22*
C/C(=N\NC(=O)c1cc([N+](=O)[O-])cc([N+](=O)[O-])c1)c1ccco1	4	-1	2	1	.	.
Cc1nn(-c2ccccc2)c(Cl)c1/C=C(/CC(=O)O)c1nc2ccccc2s1	47*	10	2	-4	36*	9.8*
CC1=CC(=O)[C@@H](OC(=O)Nc2ccc(C)cc2)[C@@H](c2ccccc2Br)N1C	2	3	0	-11	.	.
O=C(O)c1cccc(CSc2nc(-c3ccccc3)cc(C(F)(F)F)n2)c1	62*	4	1	-2	48*	14*
